Assay results taken from PubChem BioAssay (NCI).
Where “and” joins values, the source holds several entries; their conditions need not be identical. Identical values can stand only once. Compounds without any hit were thinned out: in the full panel of roughly 83,000, 20% have a hit.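 Note: values are percent growth. 100 is the growth of untreated cells, values between 100 and 0 indicate rising inhibition; between -100 and 0 indicates cell death.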 Calls of active or inactive are those of the source. How the source made its calls: active means growth percent below 10; inactive means the rest.

Tests used:
Experiment in all cases: NCI-60 one-dose screen, 48 h (100 = growth as untreated, 0 = no growth, -100 = all killed)
Conditions in all cases: 10 µM unless noted
NCI-H23 lung = system: NCI-H23 lung
NCI-H226 lung = system: NCI-H226 lung
NCI-H322M lung = system: NCI-H322M lung
HOP-62 NSCLC = system: HOP-62 NSCLC
NCI-H460 lung = system: NCI-H460 lung
HOP-92 NSCLC = system: HOP-92 NSCLC
NCI-H522 lung = system: NCI-H522 lung
A549/ATCC NSCLC = system: A549/ATCC NSCLC
786-0 renal = system: 786-0 renal
COLO 205 colon = system: COLO 205 colon

Measured: growth

COc1ccccc1/C=C1\COc2ccc(O)c(O)c2C1=O
active: NCI-H522 lung -42.3% | 786-0 renal 2.1%
inactive: NCI-H23 lung 40.8% | NCI-H226 lung 76% | NCI-H322M lung 46.2% | HOP-62 NSCLC 17.3% | NCI-H460 lung 24.6% | HOP-92 NSCLC 29.6% | A549/ATCC NSCLC 50.6% | COLO 205 colon 77.9%

CCN(CC)CCOc1ccccc1C
inactive: NCI-H23 lung 111% | NCI-H226 lung 116% | HOP-62 NSCLC 93.8% | NCI-H460 lung 109% | HOP-92 NSCLC 94.6% | NCI-H522 lung 92.6% | A549/ATCC NSCLC 98.6% | 786-0 renal 98.8% | COLO 205 colon 111%

Fc1ccccc1-c1cnn2cc(-c3ccccc3)cnc12
inactive: NCI-H23 lung 95.5% | NCI-H226 lung 94.3% | NCI-H322M lung 95.5% | HOP-62 NSCLC 103% | NCI-H460 lung 98.2% | HOP-92 NSCLC 100% | NCI-H522 lung 97.7% | A549/ATCC NSCLC 94.2% | 786-0 renal 97.2% | COLO 205 colon 118%

COc1ccc(-c2c[nH]c(C(=O)O)c2-c2cc(OC)c(OC)c(OC)c2)cc1
inactive: NCI-H23 lung 48.5% | NCI-H226 lung 88.9% | NCI-H322M lung 47.9% | HOP-62 NSCLC 37.3% | NCI-H460 lung 14.4% | HOP-92 NSCLC 32.2% | NCI-H522 lung 28.1% | A549/ATCC NSCLC 49.4% | 786-0 renal 31.3% | COLO 205 colon 14.7%

O=C1/C(=C/c2ccc(-c3ccccc3C(F)(F)F)o2)SC(=S)N1CCc1ccc(O)cc1
active: NCI-H522 lung -11%
inactive: NCI-H23 lung 78.2% | NCI-H226 lung 90.2% | NCI-H322M lung 75.6% | HOP-62 NSCLC 50.2% | NCI-H460 lung 48.3% | HOP-92 NSCLC 61% | A549/ATCC NSCLC 45.7% | 786-0 renal 65% | COLO 205 colon 48.1%

N#CC(Cc1cccc2ccccc12)c1cc2ccccc2[nH]1 (stereo unspecified)
inactive: NCI-H23 lung 85% | NCI-H226 lung 83.1% | HOP-62 NSCLC 78.4% | NCI-H460 lung 99.8% | HOP-92 NSCLC 55.6% | NCI-H522 lung 75.5% | A549/ATCC NSCLC 89.5% | 786-0 renal 95.3% | COLO 205 colon 105%

O=C1C(Nc2ccc(Cl)cc2)=C(I)C(=O)c2ncccc21
inactive: NCI-H226 lung 88.4% | NCI-H322M lung 64.3% | HOP-62 NSCLC 48.1% | NCI-H460 lung 17.5% | A549/ATCC NSCLC 35.5% | 786-0 renal 26.1%
active: NCI-H23 lung 9.7% | HOP-92 NSCLC -90.4% | NCI-H522 lung -58.7% | COLO 205 colon -45.9%

O=[N+]([O-])c1cc(C(F)(F)F)ccc1Sc1ccc(C(F)(F)F)cc1[N+](=O)[O-]
inactive: NCI-H23 lung 63.1% | NCI-H226 lung 90.9% | NCI-H322M lung 112% | HOP-62 NSCLC 94.6% | NCI-H460 lung 74.4% | HOP-92 NSCLC 120% | NCI-H522 lung 77.9% | A549/ATCC NSCLC 93.4% | 786-0 renal 103% | COLO 205 colon 123%

COc1ccc(C/C(C)=C(/c2ccc(OCCN3CCCCCC3)cc2)c2ccc(OC(=O)c3ccccc3)cc2)cc1
inactive: NCI-H23 lung 109% | NCI-H226 lung 110% | HOP-62 NSCLC 91.3% | NCI-H460 lung 110% | HOP-92 NSCLC 105% | NCI-H522 lung 75.6% | A549/ATCC NSCLC 97.5% | 786-0 renal 96.8% | COLO 205 colon 113%

COc1ccc(/C=N/C2=C(C#N)C(c3ccccc3)c3c(ccc4ccccc34)O2)cc1 (stereo unspecified)
active: NCI-H522 lung 2.3% | COLO 205 colon 0.29%
inactive: NCI-H23 lung 36.9% | NCI-H226 lung 33.8% | NCI-H322M lung 40.9% | HOP-62 NSCLC 35.5% | NCI-H460 lung 15.5% | HOP-92 NSCLC 53.9% | A549/ATCC NSCLC 41.9% | 786-0 renal 29.2%

COc1cc(NC2CCCCC2O)c2nc(-c3ccc(Cl)cc3)ccc2c1 (stereo unspecified)
inactive: NCI-H23 lung 84.2% and 98.5% | NCI-H226 lung 90% | NCI-H322M lung 88.8% and 88.2% | HOP-62 NSCLC 109% and 108% | NCI-H460 lung 41.2% and 57.9% | NCI-H522 lung 65.7% and 89.5% | A549/ATCC NSCLC 69% and 73.5% | 786-0 renal 42.4% and 77.6% | COLO 205 colon 93.2% and 110%

COc1cccc(C2C(C#N)=C(N)Oc3cc(OCCCCCC[P+](c4ccccc4)(c4ccccc4)c4ccccc4)ccc32)c1 (stereo unspecified)
active: NCI-H23 lung -23.1% | NCI-H226 lung 7.81% | NCI-H322M lung 6.6% | HOP-62 NSCLC -39% | NCI-H460 lung -44.4% | HOP-92 NSCLC -51.7% | NCI-H522 lung -10.7% | 786-0 renal -46.3% | COLO 205 colon -62.5%
inactive: A549/ATCC NSCLC 10.2%

CCOC(=O)C1=C(C)N=C2SC=C(c3ccc(F)cc3)N2[C@H]1c1cn(-c2ccccc2)nc1-c1ccc(Cl)cc1
inactive: NCI-H23 lung 102% | NCI-H226 lung 96.4% | NCI-H322M lung 88.6% | HOP-62 NSCLC 86.8% | NCI-H460 lung 102% | HOP-92 NSCLC 61.6% | NCI-H522 lung 83.4% | A549/ATCC NSCLC 77.8% | 786-0 renal 87.6% | COLO 205 colon 107%

N#Cc1c(N)nnn1Cc1cc(=O)oc2ccc(O)cc12
inactive: NCI-H23 lung 106% | NCI-H226 lung 95.7% | NCI-H322M lung 110% | HOP-62 NSCLC 106% | NCI-H460 lung 107% | HOP-92 NSCLC 95.7% | NCI-H522 lung 89.6% | A549/ATCC NSCLC 98.7% | 786-0 renal 106% | COLO 205 colon 118%

O=C(/C=C/c1ccc(Cl)s1)c1ccc(Cl)s1
inactive: NCI-H23 lung 89.4% and 110% | NCI-H226 lung 91.4% and 102% | NCI-H322M lung 97.4% | NCI-H460 lung 101% and 115% | HOP-92 NSCLC 79.3% and 105% | NCI-H522 lung 70.1% and 87.1% | A549/ATCC NSCLC 96.8% | 786-0 renal 79.7% and 94.8% | COLO 205 colon 112% and 122%

Cc1nc(Nc2ncc(C(=O)Nc3c(C)cccc3Cl)s2)cc(N2CCN(CCO)CC2)n1
active: NCI-H322M lung 0.803% | HOP-92 NSCLC -21.5% and -11.5% | NCI-H522 lung -1.57% | COLO 205 colon -1.08% and -9.83%
25.1% (inactive) and 6.75% (active): A549/ATCC NSCLC
22.2% (inactive) and 9.13% (active): 786-0 renal
inactive: NCI-H23 lung 46.6% and 32.6% | NCI-H226 lung 31.9% and 45.6% | HOP-62 NSCLC 12% | NCI-H460 lung 74.3% and 42.7%

S=c1nc(CS)[nH]c2ccccc12
inactive: NCI-H23 lung 89.5% | NCI-H226 lung 87.4% | NCI-H322M lung 95.6% | HOP-62 NSCLC 89.6% | NCI-H460 lung 100% | HOP-92 NSCLC 96.8% | NCI-H522 lung 95.6% | A549/ATCC NSCLC 96.6% | 786-0 renal 103% | COLO 205 colon 112%

C=C[C@]1(C)C=C2CC[C@@H]3C(C)(C)C(=O)CC[C@@]3(C)[C@@H]2CC1
inactive: NCI-H23 lung 104% | NCI-H226 lung 126% | HOP-62 NSCLC 105% | NCI-H460 lung 109% | HOP-92 NSCLC 97.7% | NCI-H522 lung 94.6% | A549/ATCC NSCLC 101% | 786-0 renal 98.6% | COLO 205 colon 116%

O=C(Nc1cc(C(F)(F)F)cc(C(F)(F)F)c1)c1cc(Cl)ccc1O
active: NCI-H23 lung -25.2% and -11.5% | NCI-H226 lung -27.9% | HOP-62 NSCLC -27.3% and -3.41% | NCI-H460 lung 0.0882% and 2.21% | HOP-92 NSCLC -19.6% and -14.1% | NCI-H522 lung -45.5% and -23% | A549/ATCC NSCLC -7.9% and 5.51% | 786-0 renal -41.1% and -48.8% | COLO 205 colon -83.1% and -64.5%

C=C1C(=O)O[C@H]2[C@H]1CC/C(CNS(=O)(=O)c1ccc3ccccc3c1)=C\CC[C@@]1(C)O[C@@H]21
active: NCI-H23 lung -3.15% | NCI-H226 lung -25.4% | HOP-92 NSCLC -29.6% | NCI-H522 lung -78.6% | 786-0 renal -67% | COLO 205 colon -84.5%
inactive: HOP-62 NSCLC 78.4% | NCI-H460 lung 91.7% | A549/ATCC NSCLC 69%

Nc1ccc(/C=N/Nc2ccnc3c(N)cccc23)c2cccnc12
active: NCI-H23 lung 3.42% | HOP-62 NSCLC -64.3% | NCI-H460 lung -63.8% | HOP-92 NSCLC -17.9% | NCI-H522 lung -52.2% | A549/ATCC NSCLC -43.8% | 786-0 renal -87% | COLO 205 colon -22.8%
inactive: NCI-H226 lung 89.3%

C=C1C(=O)O[C@H]2[C@H]1CC/C(COC(=O)NCCCCNC(=O)OC/C1=C/CC[C@@]3(C)O[C@H]3[C@H]3OC(=O)C(=C)[C@@H]3CC1)=C\CC[C@@]1(C)O[C@@H]21
inactive: NCI-H23 lung 38.3% | NCI-H226 lung 53.2% | HOP-62 NSCLC 73.8% | NCI-H460 lung 102% | A549/ATCC NSCLC 94.9% | 786-0 renal 22.7%
active: HOP-92 NSCLC -32.8% | NCI-H522 lung -61.4% | COLO 205 colon -43.4%

CNC(=O)c1cc(Oc2ccc3nc(NC(=O)Nc4ccc(C(F)(F)F)cc4)sc3c2)ccn1
active: A549/ATCC NSCLC 1.79%
inactive: NCI-H23 lung 63.4% | NCI-H226 lung 85.6% | HOP-62 NSCLC 67.4% | NCI-H460 lung 33.4% | HOP-92 NSCLC 74.4% | NCI-H522 lung 42.4% | 786-0 renal 35.4% | COLO 205 colon 58.7%

Cc1ccc(S(=O)(=O)Nc2cc(Sc3ccccc3)c(O)c3ccccc23)cc1
inactive: NCI-H23 lung 58% | NCI-H226 lung 96% | HOP-62 NSCLC 112% | NCI-H460 lung 105% | HOP-92 NSCLC 18.2% | NCI-H522 lung 81% | A549/ATCC NSCLC 90.3% | 786-0 renal 104% | COLO 205 colon 108%

CCOc1ccc(N2C(N)=NC(N)=NC2(C)C)cc1
-7.67% (active) and 90.1% (inactive): NCI-H522 lung
-32.6% (active) and 83% (inactive): COLO 205 colon
inactive: NCI-H23 lung 47.6% and 83.8% | NCI-H322M lung 45.2% and 99.4% | HOP-62 NSCLC 26.6% and 84.5% | NCI-H460 lung 13.7% and 104% | HOP-92 NSCLC 10.3% and 72.5% | A549/ATCC NSCLC 19.5% and 44.8% | 786-0 renal 56.5% and 84.2%

NC(=O)c1c(NC(=O)/C=C/c2cccs2)sc2c1CCC(=O)C2
active: NCI-H522 lung -4.08%
inactive: NCI-H23 lung 17.4% | NCI-H226 lung 68.5% | HOP-62 NSCLC 87.3% | NCI-H460 lung 58% | HOP-92 NSCLC 42.4% | A549/ATCC NSCLC 74.9% | 786-0 renal 70.2% | COLO 205 colon 55.5%
